Assay outcomes: PubChem, several laboratories
KKLEB cytotox = reduces viability of KKLEB cystic fibrosis airway cells; hit rate 0.36% among 360,000; activity change (cytotoxicity), % at 5 µM; KKLEB CF airway cells viability, ATPlite luminescence, overnight; active compounds read low; cells stimulated with P. aeruginosa culture filtrate;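 active = corrected activity change at or below -50% at 5 µM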
CF NFkB block = cystic fibrosis NF-kB activation inhibition; KKLEB NF-kB-GFP reporter, PAF-induced, GFP fluorescence overnight; inhibition, % at 5 µM; hit rate 0.86% among 360,000; AID 588850;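 active = at least 50% inhibition at 5 µM, scaled per plate between neutral and stimulator controls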;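 also: PAF is a Pseudomonas aeruginosa culture filtrate used as stimulus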
HIF-2a block = blocks HIF-2a reporter activity. 786-0 RCC cells HIF-2a reporter, luciferase luminescence, overnight. inhibition, % at 18.8 µM. hit rate 0.72% among 360,000;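 active = inhibition of the luminescence signal of 40% or more relative to plate controls, in a single-dose primary screen at 18.75 µM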
Mdm2 MdmX PPI = human Mdm2/MdmX binding inhibition; SaOS-2 split-luciferase Mdm2/MdmX complementation, luminescence; inhibition, % at 8 µM; hit rate 3% among 330,000;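 active = inhibition of at least 50% at 8 µM in the primary screen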
ABHD5-PLIN5 inh = ABHD5-PLIN5 protein interaction inhibition | inhibition, % at 4 µM | hit rate 0.78% among 360,000 | Split G. princeps luciferase complementation, luminescence, 4 h | Q00G26+Q8WTS1;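 active = inhibition above the mean inhibition across every tested compound plus 3 SD, cut at about 22% in these data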
Peg3 prom inh = inhibitors of Peg3 promoter; HeLa PEG-Prom luciferase reporter, luminescence, overnight; inhibition, % at 20 µM; hit rate 1.7% among 360,000; AID 588405;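 active = inhibition of at least 50% at 20 µM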
Mdm2-MdmX conf = confirmation of human Mdm2/MdmX interaction inhibitors. shares compounds with Mdm2 MdmX PPI. Mdm2-MdmX binding, luminescent assay. inhibition, % at 8 µM. hit rate 55% among 10,000. AID 489028; in the data active = inhibition above about 40%
Full FLuc ctr = inhibits full-length luciferase, flagging false Mdm2/MdmX hits; inhibition, % at 8 µM; hit rate 77% among 6,200; SaOS-2 full-length luciferase counterscreen, luminescence; shares compounds with Mdm2 MdmX PPI;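 active = mean inhibition at 8 µM reaching about 37%, which flags the compound as non-specific, limit read from the data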;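 also: p53-null SaOS-2 cells with luciferase driven by a doxycycline-inducible promoter; compound on cells about two nights before reading with doxycycline added after day one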
Numbers stand for hits; i = inactive; nt = no result shown. An excerpt weighted towards active compounds, which were near 4.6% of everything screened.

SMILES	KKLEB cytotox	CF NFkB block	HIF-2a block	Mdm2 MdmX PPI	ABHD5-PLIN5 inh	Peg3 prom inh	Mdm2-MdmX conf	Full FLuc ctr
O=C(N/N=C/c1ccc([N+](=O)[O-])o1)c1cn2ccc3ccccc3c2n1	i	i	i	82	i	i	i	nt
Cc1ccc(Nc2nc(-c3ccc(S(=O)(=O)N4CCOCC4)cc3)cs2)cc1Cl	i	i	i	62.7	i	i	i	nt
CCCS(=O)(=O)NC(=O)C1(C)CCN(C(=O)c2cccnc2Oc2ccccc2)C1 (configuration not stated)	i	i	i	nt	i	i	nt	nt
O=[N+]([O-])c1cccc2c(N3CCCC3)ccnc12	i	i	i	52	i	i	i	nt
Nc1cc(Cl)ccc1C(=O)OCC(=O)NCc1cccs1	i	i	i	i	i	i	nt	nt
CCCNC(=O)C(=O)Nc1ccc2c(c1)N(S(=O)(=O)c1cccs1)CCC2	i	i	i	50.2	i	i	69.1	59.7
COc1ccc(CC(=O)Nc2ccc(/C(C)=N/NC(=O)c3cccc([N+](=O)[O-])c3)cc2)cc1	i	i	i	57.0	i	i	i	nt
Cc1c(O)ccc(/C=N/Nc2nc(-c3cccnc3)nc3ccccc23)c1O	i	61	i	66	i	i	59	70
Cc1ccccc1-c1cc(C(=O)Nc2sc(C(=O)OC(C)C)c(C)c2C#N)c2ccccc2n1	-54.3	56.2	i	71.7	i	i	95.0	i
O=C1C(=O)N(c2nccs2)C(c2ccccc2F)/C1=C(\O)c1ccc2c(c1)OCCO2 (configuration not stated)	i	i	i	71	i	i	68	37
CC(=O)C1C(=O)C=C(c2cccs2)CC1c1ccccc1 (configuration not stated)	i	i	i	i	i	i	nt	nt
CCCCN1C=CC(=C2C(=O)c3ccccc3C2=O)C=C1	-72	i	89	84	i	110	79	53
Cn1c2ccccc2c(=O)c2c(=O)n(C3CCCCC3)c(-c3ccco3)nc21	i	i	i	79.7	i	i	65.8	90.0
CNc1cncc(-c2cccc(C(=O)N(C)C)c2)n1	i	i	i	nt	i	i	nt	nt
COc1cc2nc(Nc3ccc(F)cc3)nc(N)c2cc1OC	i	i	i	i	i	i	nt	nt
COc1ccc(CN([C@H](CO)CC(C)C)S(=O)(=O)N(Cc2ccccc2)[C@H](CO)CC(C)C)cc1	i	i	i	61.6	i	82.9	i	nt
O=C1Nc2ccccc2-c2nnnn2C1N1CCC(Cc2ccccc2)CC1 (configuration not stated)	nt	nt	i	nt	i	nt	nt	nt
COc1cc(C)ccc1OCc1cc(C(=O)N(Cc2c(C)nn(C)c2C)C2CC2)no1	i	i	i	i	i	i	nt	nt
CCOc1cc2c3c(c1)C(C)=CC(C)(C)N3C(=O)C2=O	i	i	i	68	i	i	i	85
O=S(=O)(c1cc(Cl)ccc1Cl)N1CCc2ccccc21	i	i	i	nt	i	i	nt	nt
CCN(Cc1ccccc1)C(=O)c1[nH]c2ccc(OC)cc2c1C	i	i	i	i	i	i	nt	nt
CC(C)Sc1cc(N2CCOCC2)nc(-c2ccc(Cl)cc2)n1	i	i	i	i	i	i	nt	nt
COc1ccccc1C(c1c(N)n(C)c(=O)n(C)c1=O)C(C)[N+](=O)[O-] (configuration not stated)	i	i	i	i	i	i	nt	nt
COc1ccc(C(=O)C(CN2CCCC2)c2ccccc2)cc1 (configuration not stated)	-58	54	i	99	i	104	64	i
Cc1cccc(/C=C2\CCC(=C3SCCCS3)C2=O)c1	-64	i	i	i	i	i	nt	nt
SMILES	KKLEB cytotox	CF NFkB block	HIF-2a block	Mdm2 MdmX PPI	ABHD5-PLIN5 inh	Peg3 prom inh	Mdm2-MdmX conf	Full FLuc ctr
CCCNC(=O)C(Cc1ccc(Cl)cc1)NC(=O)c1ccc(-c2ccccc2)cc1 (configuration not stated)	i	i	i	59	i	i	i	nt
C=CCN(C(=O)CCC(=O)Nc1cc(C)on1)C(C(=O)NC(C)(C)CC)c1cccc(OC)c1OC (configuration not stated)	i	i	i	i	i	i	nt	nt
O=C(CCCc1ccccc1)NC1CC1	i	i	i	i	i	i	nt	nt
O=C(N/N=C/c1cc(Br)cc(Br)c1O)c1cccc(N2CCCC2=O)c1	i	i	i	58	i	i	50	i
CCC[C@@H](CN[C@@H](CNC)C(C)C)NCCCCc1ccccc1	i	i	i	97.1	i	58.8	90.6	i
CN(CCc1ccccc1)C(=O)CC1C(=O)NCCN1Cc1ccccn1 (configuration not stated)	i	i	i	nt	i	i	nt	nt
CN1C(=O)C(O)(C2COC(C)(C)CC2=O)c2cc(Br)ccc21 (configuration not stated)	i	i	i	53	i	i	i	nt
c1ccc(-c2nnnc3ccccc23)cc1	i	i	i	i	i	i	nt	nt
CC(C)CCSc1nc(N)c(C#N)cc1C#N	i	51	i	i	i	i	nt	nt
CC(C)c1ccc(S(=O)(=O)N2CCN(C(=O)CN3C(=O)c4ccccc4C3=O)CC2)cc1	i	i	i	i	i	i	nt	nt
Cc1nnc2ccc(-c3cccc(NS(=O)(=O)c4ccccc4Cl)c3)nn12	i	i	i	56	i	i	57	55
Cc1noc(C)c1NC(=O)N(C)C[C@@H]1OCc2cnnn2CCCC(=O)N([C@H](C)CO)C[C@@H]1C	i	i	i	nt	i	i	nt	nt
C[C@@H]1CN([C@H](C)CO)C(=O)c2cccc(NC(=O)Nc3ccc(C(F)(F)F)cc3)c2O[C@H]1CN(C)S(=O)(=O)c1cccs1	i	i	i	56.5	i	i	40.8	73.0
C=C(C)COc1ccc(-c2n[nH]c(C)c2-c2ccc(OC)cc2)c(O)c1	i	i	i	61.1	i	79.9	49.0	71.5
COc1ccc(-c2nc(N)n(C(=O)Cc3ccccc3)n2)cc1	i	i	i	i	i	i	nt	nt
CC(C)(C)c1cc(C(=O)N/N=C/c2ccccc2O)n(-c2ccccc2)n1	i	i	i	70.1	i	50.1	77.0	i
CCOc1ccc(CN(C)CC(O)COC(c2ccc(OC)cc2)c2ccc(OC)cc2)cc1 (configuration not stated)	i	i	i	59	i	50	i	nt
CCN1C(=NCc2cc(OC)c(OC)c(OC)c2)N[C@@H](c2ccccc2)C(C(=O)OC)=C1C	i	i	i	i	i	i	nt	nt
CCC1Cc2[nH][nH]c(=O)c2C(CC)O1 (configuration not stated)	nt	nt	i	nt	i	nt	nt	nt
